# Coupling enz = qHTS Assay for Inhibitors of Fructose-1,6-bisphosphate Aldolase from Giardia Lamblia: Coupling assay counterscreen; coupling enzyme system counterscreen, AmpLite Red fluorescence; activity change, negative = inhibition, % at 58.2 µM, hits read low; AID 2472, 2010; 290,000 tested, 0.67% active; in the data active = activity change below about -30%
#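 Counterscreen lacking aldolase: glyceraldehyde-3-phosphate coupling-enzyme reagent preincubated 10 min at RT with compound (at 57.5 uM final), then substrate/coupling system with AmpLite Red added; fluorescence read at 525/598 nm after 20 min RT.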
# TrxR1 substrate = qHTS Assay for Substrates of Mammalian Selenoprotein Thioredoxin Reductase 1 (TrxR1): qHTS; Thioredoxin reductase 1, cytoplasmic (Rattus norvegicus), O89049; purified TrxR1 substrate turnover, NADPH consumption readout; Potency, µM (highest dose often 114 µM), for inactives: at the highest dose activity change, negative = substrate turnover; 390,000 tested, 0.01% active; AID 588456, 2011; also: potency is read from the fitted curve at half-maximal effect; nearly all actives have a fitted effect of over 50% in size
# Target sequence (O89049 whole entry, looked up): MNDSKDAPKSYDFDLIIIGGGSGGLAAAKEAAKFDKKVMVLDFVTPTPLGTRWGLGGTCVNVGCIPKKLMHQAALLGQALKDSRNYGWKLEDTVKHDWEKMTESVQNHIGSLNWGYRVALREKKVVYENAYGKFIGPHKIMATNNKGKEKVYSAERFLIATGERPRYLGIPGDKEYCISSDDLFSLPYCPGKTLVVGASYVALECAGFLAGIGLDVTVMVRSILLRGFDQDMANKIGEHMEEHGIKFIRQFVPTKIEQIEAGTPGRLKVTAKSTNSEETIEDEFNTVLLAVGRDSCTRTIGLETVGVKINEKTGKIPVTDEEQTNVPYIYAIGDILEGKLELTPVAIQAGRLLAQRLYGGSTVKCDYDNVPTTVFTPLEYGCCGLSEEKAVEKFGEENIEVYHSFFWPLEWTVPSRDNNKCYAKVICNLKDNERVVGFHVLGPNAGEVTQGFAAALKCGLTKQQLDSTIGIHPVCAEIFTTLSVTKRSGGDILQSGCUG
#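 Rat TrxR1, dispensed at 90 nM, was prereduced with 400 uM NADPH (final) for 5 min at ~22 deg C, then incubated with compound 15 min before 400 uM selenite. A first-read NADPH fluorescence drop versus no-compound background flagged substrates.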
# USP1 inh = Inhibitors of USP1/UAF1: Primary Screen. Ubiquitin carboxyl-terminal hydrolase 1 (Homo sapiens), O94782. recombinant USP1/UAF1, Ub-Rhodamine cleavage fluorescence. Potency, µM (series often up to 57.1 µM), for the others: at the top dose activity change, negative = inhibition, usual class: inhibitors. 390,000 tested, 0.23% active. AID 743255, 2014; also: potency is read from the fitted curve at half-maximal effect; nearly all actives have a fitted effect of over 60% in size
#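 USP1/UAF1 complex at 1 nM was preincubated with compound for 15 min at room temperature, then Ub-Rho substrate (150nM final) was added. Fluorescence (480/540 nm) was read kinetically, 6 reads every 60 seconds.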
# GALK inhibitor = qHTS Assay for Inhibitors of Human Galactokinase (GALK) | 270,000 tested, 0.007% active | AID 1868, 2009 | P51570 | Purified GALK, Kinase-Glo residual ATP luminescence | Potency, µM (top dose mostly 57.5 µM), for inactives: at the highest dose activity change, negative = inhibition, hits mostly inhibitors; also: potency is read from the fitted curve at half-maximal effect
#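 The enzyme phosphorylates galactose (100 uM) using ATP (35 uM); inhibition is detected as higher residual ATP, quantified by bioluminescence after 1 h reaction at room temperature, pH 8.0.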
# rTrxR1 inhibitor = qHTS Assay for Inhibitors of Mammalian Selenoprotein Thioredoxin Reductase 1 (TrxR1): qHTS; recombinant rTrxR1, NADPH fluorescence consumption, selenite substrate; Potency, µM (top dose mostly 114 µM), inactives show top-dose activity change, negative = inhibition, hits mostly inhibitors; 390,000 tested, 1% active; also: potency is read from the fitted curve at half-maximal effect; nearly all actives have a fitted effect of over 65% in size
#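 Rat TrxR1 (90 nM in the dispensed reagent) was pre-reduced with 400 uM NADPH for 5 min at room temperature, then incubated with compound for 15 min. After 400 uM selenite was added, NADPH fluorescence (Ex 340/Em 450 nm) was followed for 8 min.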
# Starred values were filed as active, the others as inactive; i = inactive; ? = inconclusive; nt = not tested or not shown; [ ] = dose if it differs, or a comment. Rows were chosen to be rich in hits. Some 1.5% of all compounds tested hit in one or more screens of this group. Unless noted, calls follow the shape of the dose curve; as a rule, active = well fitted curve in the direction sought with a large enough effect; inconclusive = small, poorly fitted or top-dose-only effect, or another doubt; inactive = no such curve, though single readings can be large; an effect the other way counts as inactive or inconclusive. % is scaled to controls: 0 for no effect and ±100 for the full control effect.
SMILES,Coupling enz,TrxR1 substrate,USP1 inh,GALK inhibitor,rTrxR1 inhibitor
Oc1[nH]c2ccccc2c1N=Nc1ccccc1,0.3,1.7%,28.2µM*,-1.7%,22.7%[0.0914 µM]
COc1ccc(C(=O)NC(=S)Nc2cccnc2)cc1[N+](=O)[O-],2.3,-2.7%,-1.2%,9.8%,10µM*
Cc1ccc(CN(C)C(=O)CCc2nc3sc4c(c3c(=O)[nH]2)CCCC4)o1,-0.5,-3.0%,-0.8%,1.6%,50.1µM*
O=C(NC1CCCCC1)c1cnn2c1NC(=C1CC1)C=C2C(F)F,nt,4.4%,nt,nt,18.5%
COC(=O)C1=C(C(=O)OC)[C@@H]2N(Cc3ccccc3)c3ccccc3[C@@]23C[C@@H](C(=O)OC)N(S(=O)(=O)c2ccc4c(c2)OCCN4C)C3=N1,-4.3,nt,nt,nt,nt
COc1ccccc1NC(=O)c1c(N=Cc2c(O)ccc3ccccc23)cnn1C,-40.3*,-5.5%,-3.1%,3.8%,-0.8%
CCCCS(=O)(=O)c1oc(-c2ccc(F)cc2)nc1S(=O)(=O)c1ccccc1,nt,-2.7%,?,nt,1.12µM*
O=C(CN1C(=O)c2ccccc2S1(=O)=O)Nc1cc(S(=O)(=O)N2CCOCC2)ccc1N1CCOCC1,nt,-5.3%,nt,nt,8.6%
O=C(/C=C/c1ccc(C(F)(F)F)cc1)OC(C(=O)NC1CC1)c1ccccc1 (stereo not given),nt,3.9%[0.0914 µM],nt,nt,9.3%
CCN(CC)/[N+]([O-])=N/OCOC(=O)C(C)c1ccc2cc(OC(C)=O)ccc2c1 (stereo not given),nt,5.0%[0.457 µM],nt,nt,21.6%
Clc1ccc(Cn2c3c(c4ccccc42)CCc2cc4ccccc4nc2-3)cc1,nt,60.3%,nt,nt,?
[O][C@H]1[C@@H](O)[C@@H](CO)O[C@@H](O[C@@H]2[C@@H]3OC[C@H]2O[C@H](O[C@@H]2[C@@H](O)[C@H](C[C@@H]4[C@@H]5OC[C@H]4O[CH][C@@H]5O)O[C@H](CO)[C@@H]2OS(=O)(=O)O)[C@@H]3OS(=O)(=O)O)[C@@H]1O,0.6,nt,nt,nt,nt
C(=C\n1nnc2ccccc21)/c1ccc[nH]1,nt,1.8%,-2.8%,nt,12.6µM*
CCCCCCCCCCCCCC(=O)Nc1ccc(/C=C/c2ccnc3ccccc23)cc1,nt,-7.1%,nt,nt,-8.5%
CCCCCCCCSc1nnc(/N=C/N(C)C)s1,6.5,1.3%[57.1 µM],5.1%,-1.5%,33.4%[57.1 µM]
O=C(CC1Nc2cccc3cccc(c23)NC1=O)Nc1ccccc1 (stereo not given),-39.8*,-5.8%,-25.2%,0.2%,-0.6%
NC1CCc2ccccc21 (stereo not given),nt,6.0%,nt,nt,-4.0%
COc1ccccc1CNC(=O)c1ccoc1C,-4.1,-2.4%,-9.5%,2.7%,?
CC1CCN(C2=C(NS(=O)(=O)c3ccc(Cl)cc3)C(=O)c3ccccc3C2=O)CC1,-33.8*,1.1%,-17.3%,2.6%,31.9%
Nc1ncnc2c1nc(N1CCCCC1)n2[C@@H]1O[C@@H]2COP(=O)(O)O[C@H]2[C@H]1O,1.4,nt,nt,nt,nt
COc1cccc(/C=C/c2nc3ccccc3nc2/C=C/c2cccc(OC)c2OC)c1OC,nt,8.1%[0.0914 µM],nt,nt,7.4%
CC(=O)C[n+]1cccc2cc(Cl)ccc21,nt,0.4%,nt,nt,-0.2%
Cc1cc2c(NC(=O)Nc3ccc(F)cc3)cccc2nn1,-31.4*,-2.1%,-14.0%,1.7%,12.5%
Cc1c(CC(=O)NCC(=O)N[C@H](Cc2ccccc2)C(=O)O)c(=O)oc2cc(O)ccc12,-2.2,i,-18.5%,nt,79.4µM*
O=C(O)c1ccc(Nc2cc(Cl)c3nonc3c2[N+](=O)[O-])cc1,-3.9,-12.2%,-17.1%,-3.9%,0.631µM*
SMILES,Coupling enz,TrxR1 substrate,USP1 inh,GALK inhibitor,rTrxR1 inhibitor
COC(=O)c1ccc(C2Nc3ccc(/C(C)=N/NC(=O)C(OC)c4ccccc4)cc3C3C=CCC32)cc1 (stereo not given),nt,0.3%,-9.6%,-2.0%,22.4µM*
C(=Nc1ccc2ccccc2n1)c1cccnc1,nt,11.8%,nt,nt,6.3%[0.0914 µM]
Cn1nc(-c2ccncc2)nc2c(=O)n(C)c(=O)nc1-2,nt,20µM*,nt,nt,20µM*
CC(C)=C(NC(=O)c1ccccc1)C(=O)N1CCOCC1,0.9,12.8%,?,9.4%,21.5%
COc1ccc(N2C3=C(CC4=C2CC(C)(C)CC4=O)C(=O)CC(C)(C)C3)cc1,-48.1*,-0.2%,?,3.2%,?
Cc1ccc2nccc(/C=C/c3ccc(N(C)C)cc3)c2c1,nt,-4.8%,nt,nt,-5.2%
COCCNC(=O)c1c(N)n(-c2ccccc2)c2nc3ccccc3nc12,-5.8,388.7%,?,-0.3%,71.6%
COc1ccc(OC)c(Nc2nc(-c3sc(N)nc3C)cs2)c1,-30.9*,-11.8%[57.1 µM],-23.3%,0.4%,?
C=CCc1cccc(C2C(C)CCC3C(=O)N4C(Cc5c([nH]c6ccccc56)C4c4cc(OC)c(OC)c(OC)c4)C(=O)N32)c1 (stereo not given),-0.5,nt,nt,nt,nt
O=[N+]([O-])c1cc(Cl)cc(/C=N/NC(=S)Nc2ccc(S(=O)(=O)N3CCOCC3)cc2)c1O,1.3,-7.2%,?,-5.7%,79.4µM*
O=C(Nc1ccc(Cl)cc1Cl)[C@@H]1CC=C[C@@H]2CCN(Cc3ccccc3)C(=O)[C@@H]21,nt,3.7%,nt,nt,15.4%
O=C(CCN1CCN(c2ccccc2)CC1)c1ccc(Cl)cc1,2.7,-6.4%,-13.6%,-3.6%,1.58µM*
c1csc(C2C3=C(Nc4ncnn42)c2ccccc2OC3)c1 (stereo not given),-3.1,18.2%,-7.4%,1.6%,79.4µM*
Cc1cc2c(NC(=O)CC(C)(C)CC(=O)O)cccc2nn1,-36.0*,-8.6%,?,-2.3%,11.2%
CCOC(=O)/C(=C/C=C1\Sc2cc(C)c(C)cc2N1CC)C(C)=O,-0.8,-10.7%,25.1µM*,-2.6%,-7.9%
CCN(CC)c1ccc(NC(=O)COC(=O)C23CCC(=O)N2c2ccccc2S3)cc1 (stereo not given),-32.1*,-9.3%,-14.8%,-0.4%,-9.4%
CCOC(=O)C1=C(COC(=O)c2ccc([N+](=O)[O-])o2)NC(=O)NC1C (stereo not given),nt,-2.4%,?,nt,28.2µM*
COc1ccc(-c2c(C(=O)O)nc3ccccc3c2C(=O)O)cc1,-34.1*,-7.6%,1.8%,0.3%,12.5%
COc1ccc(N2C(=O)CC(Sc3n[nH]c(-c4ccccc4)n3)C2=O)cc1 (stereo not given),-0.1,4.9%[57.1 µM],?,5.4%,2µM*
COc1cc(Nc2ccc(S(N)(=O)=O)cc2)c([N+](=O)[O-])nc1[N+](=O)[O-],1.1,-11.3%,-1.3%,-2.5%,3.16µM*
Cc1ccc2c(c1)/C(=N/OS(=O)(=O)c1ccccc1)CCS2,nt,-7.0%,-20.5%,nt,-25.3%
O=C(C[n+]1cccc(Cl)c1)c1ccc(F)cc1,nt,16.4%,nt,nt,-25.5%
CCOc1ccc(C2C(C(=O)c3ccc(C)o3)=C(O)C(=O)N2CCN2CCOCC2)cc1OC (stereo not given),-4.4,-6.8%,-27.2%,0.7%,56.2µM*
Nc1cccc(/C=C2\C=Cc3ccccc32)c1,nt,1.2%,nt,nt,0.4%
O=C(CN1CCN(Cc2ccccc2)CC1)N1CCCc2c1c(=O)oc1ccc(O)cc21,6.8,-14.5%,-8.7%,1.5%,-10.4%
Cc1ccc(S(=O)(=O)CCC(=O)Nc2cc(Cl)ccc2-n2cncn2)cc1,nt,5.1%,-10.4%,nt,12.6µM*
c1ccc2c(c1)c1c3n2CCNC3CCC1 (stereo not given),-50.3*,9.6%,-12.3%,-0.9%,11.7%[57.1 µM]
